This assay relates to HFF. Description: cell viability relative to DMSO control; higher = less cytotoxic. The conditions noted are these: 1 µM; 72 h. The procedure: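 Single-dose cytotoxicity screen of the MMV Pandemic Response Box at 1 uM on human foreskin fibroblasts (HFF), 72 h at 37 C. Viability measured by MTT (OD 550 nm) and normalised to the DMSO control (% survival).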
For `CCOC(=O)N[C@@H]1CC[C@@H]2[C@@H](C1)C[C@H]1C(=O)O[C@H](C)[C@H]1[C@H]2/C=C/c1ccc(-c2cccc(F)c2)cn1`, the cell viability was determined as 55.3%.

For `NC(=O)c1ccccc1NC(=O)c1ccc(C(=O)Nc2ccccc2C(N)=O)cc1`, the cell viability amounted to 63.5%. As for `O=C(/C(=C/c1ccc(Cl)cc1Cl)n1ccnc1)c1ccc(Cl)cc1`, the figure is 74.8%.

`O=C(CSc1nnc(Br)n1-c1ccc(C2CC2)c2ccccc12)Nc1ccc(C(=O)O)cc1Cl` yielded a cell viability of 66.5%. As for `O=c1oc2ccc(Br)cc2cc1CSc1ncc[nH]1`, the figure is 74.7%; as for `O=C(O)c1sccc1S(=O)(=O)n1ccc2cc(Br)ccc21`, 65.1%.

Turning to `O=C(O)C[C@H]1CC[C@H](c2ccc(-c3ccc(Nc4ccc(C(F)(F)F)nc4)cn3)cc2)CC1`, the cell viability worked out at 67.6%.

The compound `CC[C@H]1OC(=O)[C@H](C)[C@@H](O[C@H]2C[C@@](C)(OC)[C@@H](O)[C@H](C)O2)[C@H](C)[C@@H](O[C@@H]2O[C@H](C)C[C@H](N(C)C)[C@H]2O)[C@](C)(O)C[C@@H](C)C(=O)[C@H](C)[C@@H](O)[C@]1(C)O` gave a cell viability of 71.6%.

On to `O=S(=O)(NCB(O)O)c1cc2c(Cl)ccc(Cl)c2s1`, for which the cell viability worked out at 68%. As for `Clc1cccc(-c2nnc(-c3ccccc3)o2)c1`, the figure is 64.1%. As for `CO[C@@]1(NC(=O)Cc2cccs2)C(=O)N2C(C(=O)O)=C(COC(N)=O)CS[C@@H]21`, the figure is 63.7%; as for `CCc1ccccc1OCCN1CCCCCC1`, 55.1%; as for `Nc1cc(N)c2nc(-c3ccccc3)c(Nc3ccc(F)cc3)nc2c1`, 80.1%. As for `NC(=O)c1c(N)sc2c1CCCCC2`, the figure is 74.1%; as for `O=C(Nc1nnc(-c2ccccc2)o1)c1ccc(F)cc1`, 65.2%; as for `CC(C)Cn1c(=O)n(C)c(=O)c2c(-c3cncn3C)n(Cc3cccc4ccccc34)nc21`, 63.1%.

`CC[N+]1(C/C2=C/CCCCCC2)CCC(NC(=O)C2c3cc(Cl)ccc3Oc3ccc(Cl)cc32)CC1` (configuration not stated) registered a cell viability of 65.6%. Then `C=C(C)n1c(=O)n(Cc2ccccc2C)c2ccccc21`, with 63%; and `OC1O[C@H](CSc2ccc(F)cc2)[C@@H](O)[C@H]1O` (some centres not stated), with 67.7%; and `CC(N)C12CC3CC(CC(C3)C1)C2` (configuration not stated), with 63.2%.

Regarding `Nc1nc(Nc2ccc3nc(-c4ccc(F)cc4)cc(N)c3c2)cc(-c2ccccc2)n1`, the cell viability turned out to be 78.1%. Consider `O=c1[nH]c(=O)n(Cc2cccc(Oc3ccccc3)c2)cc1Nc1ccccc1`, for which the cell viability was 63.8%. As for `CCCCCCCc1[nH]c2ccccc2c(=O)c1O`, the figure is 62%. As for `CCOC(=O)/C=C/[C@H](C[C@@H]1CCNC1=O)NC(=O)[C@H](CC)n1cccc(NC(=O)c2cc(C)on2)c1=O`, the figure is 68.3%; as for `CC[C@H](CO)Nc1nc(NCc2ccccc2)c2ncn(C(C)C)c2n1`, 68.9%; as for `C[C@H](c1cccc2ccccc12)N(C)Cc1ccccc1`, 65.7%. As for `O=C(N[C@H](CCS)C(=O)N[C@H](Cc1ccccc1)C(=O)O)c1cc2ccccc2[nH]1`, the figure is 67.6%; as for `O[C@@](Cn1cnnn1)(c1ccc(F)cc1F)C(F)(F)c1ccc(-c2ccc(OCC(F)(F)F)cc2)cn1`, 58.9%. `NC(=O)c1ccc(I)c([N+](=O)[O-])c1` gave a cell viability of 71.1%. As to `CC(C)(C)NC(=O)[C@@H]1CN(Cc2cnc3occc3c2)CCN1C[C@@H](O)C[C@@H](Cc1ccccc1)C(=O)N[C@H]1c2ccccc2C[C@H]1O`, the cell viability is 72.6%. Then `Cc1onc(-c2ccccc2)c1-c1ccc(S(N)(=O)=O)cc1`, with 66.8%; and `Nc1nc(NC2Cc3ccc(F)cc3C2)nc(N2CCCCC2)n1` (configuration not stated), with 72.4%. As for `Fc1ccc(-n2cc(Cn3c(-c4cccc(F)c4)nc4ccccc43)nn2)cc1`, the figure is 71.1%. Take `C[C@@H]1O[C@@H]1P(=O)(O)O`: the cell viability came to 65%.

As to `Cc1cc(-c2ccccc2)c(C(=O)C(=O)Nc2ccc(N3CCN(c4ncc(F)cn4)CC3)cc2)n1C`, the cell viability came to 76.8%.

In the case of `O=C(O)COc1cccc2c1CC[C@](O)(COC(=O)N(c1ccccc1)c1ccccc1)C2`, the cell viability amounted to 68.5%. Compound `CC#C[C@]1(O)CC[C@H]2[C@@H]3CCC4=CC(=O)CCC4=C3[C@@H](c3ccc(N(C)C)cc3)C[C@@]21C` returned a cell viability of 52%.

The values are drawn from the supplement of paper PMC10941209.
